HDAC3 inhib – human HDAC3 inhibition | O15379 | AID 2718 | recombinant HDAC3, fluorogenic peptide/trypsin coupled, fluorescence | hit rate 0.15% among 320,000 | inhibition, % at 8.3 µM; in the data active means inhibition above about 26%, passing the limit was not always enough; inconclusive means no clear call, values can overlap the other calls
PHOSPHO1 inh – PHOSPHO1 (human) inhibition; Q8TCT1; recombinant PHOSPHO1, absorbance phosphatase assay; inhibition, % at 13.3 µM; hit rate 1.1% among 290,000; in the data active means inhibition above about 60%
PvdQ acylase – P. aeruginosa PvdQ acylase inhibition | purified PvdQ acylase, fluorescence plate reader | inhibition, % at 10 µM | hit rate 0.063% among 340,000; in the data active means inhibition above about 30%, passing the limit was not always enough; inconclusive means no clear call, values can overlap the other calls;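 further: 0% = vehicle neutral wells and 100% = reference inhibitor wells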
pCIP destab – compounds decreasing mouse p/CIP protein stability | Q05BA5 | F442A p/CIP-EGFP cells, EGFP fluorescence, 16 h | decrease of EGFP signal, % at 10 µM | hit rate 0.01% among 290,000;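 active means EGFP signal decrease of at least 30% at 10 µM or well 3 SD below plate mean, unless failing retest; inactive means the rest, including hits failing retest or dose response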
Mot1-301 SUMO – inhibitors of SUMOylation pathway: yeast Mot1-301 growth rescue; S. cerevisiae Mot1-301 growth rescue, ATP luminescence, 38.5C; percent above DMSO median, 100 means doubled; hit rate 1% among 320,000; growth rescue, % at 18.8 µM;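 active means every valid replicate shows activation above 250% relative to neutral control wells; inactive means the rest, any valid replicate at or below 250%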;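 further: OY570 slx delta 5 strain wells were the positive control but not used for scaling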
JMJD2C inh – inhibitors of human GASC-1 (JMJD2C) demethylase. GST-JMJD2C(1-420) H3K9me3 demethylation, DELFIA europium. AID 2099. inhibition, % at 2.35 µM. Q9H3R0. hit rate 0.069% among 330,000;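 active means more than half of a compound's replicate wells show inhibition beyond 50%, single wells judged on their own value; inconclusive means some, but no more than half, of replicates pass 50% inhibition; inactive means no replicate passes 50% inhibition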;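 further: signal counts dimethyl H3K9 product captured on neutravidin plate; 0% = median of DMSO wells and 100% = 0.3 times that DMSO median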
Target sequence (Q9H3R0 1-420 limits assumed): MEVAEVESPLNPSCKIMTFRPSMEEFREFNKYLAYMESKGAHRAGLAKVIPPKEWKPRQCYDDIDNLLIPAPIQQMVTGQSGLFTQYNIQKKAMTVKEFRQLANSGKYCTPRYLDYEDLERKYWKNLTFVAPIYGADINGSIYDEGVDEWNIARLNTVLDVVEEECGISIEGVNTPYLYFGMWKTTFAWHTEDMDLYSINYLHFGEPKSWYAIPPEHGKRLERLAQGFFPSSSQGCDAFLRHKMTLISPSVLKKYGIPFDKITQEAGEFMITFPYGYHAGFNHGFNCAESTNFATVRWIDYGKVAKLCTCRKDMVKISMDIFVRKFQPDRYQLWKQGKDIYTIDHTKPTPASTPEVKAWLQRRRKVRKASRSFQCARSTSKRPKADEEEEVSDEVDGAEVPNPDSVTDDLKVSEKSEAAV
Numbers without * were called inactive; ? = inconclusive; · = no result shown; + = active, no number. This is a sample that favours compounds with a hit; in the whole collection about 2.2% have one here.

SMILES	HDAC3 inhib	PHOSPHO1 inh	PvdQ acylase	pCIP destab	Mot1-301 SUMO	JMJD2C inh
CCCN(CCC)Cc1c(C(=O)N/N=C/c2c[nH]c3ccccc23)nnn1-c1nonc1N	32*	20	-12	3	-1	21
Cc1cc(C)c2cc(C(=O)Nc3ccc(C)c(F)c3)[nH]c2c1	2	11	-3	2	340*	-5
CC1=NN(c2ccc(C(=O)O)c(N)c2)C(=O)C1	-2	63*	1	19	121	25
CCC(C)Nc1cc(C)nc2ncnn12 (centres undefined)	6	37	-13	6	+	-5
C(#Cc1ccccc1)C[N+]1(CC#Cc2ccccc2)CCCC1	-16	-11	-2	-11	6	-3
O=C(c1ccc2snnc2c1)N1CCSCC1	-6	99*	-9	12	-4	-11
Cc1c(/C(O)=C2/C(=O)C(=O)N(CCN3CCOCC3)C2c2cccnc2)cnn1-c1ccccc1 (centres undefined)	-2	-11	0	1	447*	19
CCN(C(=O)Cn1cc(C(=O)C(=O)N2CCOCC2)c2ccccc21)c1ccccc1	·	73*	7	0	-4	1
C=CC[C@@H](CC(=O)N(CCO)Cc1ccccc1)C(=O)N[C@@H](COC(=O)[C@@H](CC=C)Cc1ccc(F)cc1)Cc1ccccc1	35*	·	-1	·	5	·
COc1cc(NC(=O)c2cccnc2)ccc1-c1cc2ccccc2oc1=O	-1	15	·	-17	17	3
CCCS(=O)(=O)c1c(S(=O)(=O)CCC)c2ccc(C(N)=O)cn2c1C(=O)c1ccc(OC)cc1	9	60*	-7	-2	-4	19
NS(=O)(=O)c1ccc(S(=O)(=O)N2CCCC2)cc1	-5	-12	-15	-13	-4	1
Cc1ccc(-c2nnc(CSc3nnc(COc4ccccc4)n3-c3ccccc3)o2)cc1	·	12	-14	8	12	-14
CCCCCC/C=N/Nc1nnc(Cc2ccccc2)c(=O)[nH]1	-2	27	4	-8	12	3
Cc1cccc(N2CCN(Cc3nc(CC4CC4)no3)CC2)n1	7	60*	-10	-10	-13	2
O=[N+]([O-])c1cc(S(=O)(=O)N2CCCCC2)ccc1NCCCN1CCOCC1	-2	40	1	5	19	8
S=c1[nH]nc(CCc2ccc(Cl)cc2)o1	-6	21	-19	2	0	-1
CC(C)C[C@H](NC(=O)c1nc[nH]c1C(=O)NCC(=O)OCc1ccccc1)C(=O)OCc1ccccc1	28*	-2	-2	-2	24	-1
O=C(NCc1cccc(Br)c1)C1CC2Cn3c(nc4ccccc43)C2N1c1ccccc1 (centres undefined)	-1	·	-9	·	-12	0
Cc1ccc(C2c3[nH]c4ccccc4c3C[C@H]3C(=O)N(c4ccccc4C(=O)N4CCC[C@H]4C(=O)O)C(=O)N23)cc1 (some centres undefined)	-2	13	-12	13	605*	1
CC(C)Oc1ccc(S(=O)(=O)N2CCOCC2)cc1NC(=O)C1=COCCO1	1	·	-15	·	35	3
Cc1c(/C(O)=C2/C(=O)C(=O)N(CCN3CCOCC3)C2c2ccco2)cnn1-c1ccccc1 (centres undefined)	·	·	-6	·	·	·
CC(C)(C)OC(=O)N1CCN(C(=O)[C@H](Cc2ccc(O)cc2)n2cc(CCO)nn2)CC1	0	5	-11	-12	5	1
Cc1noc(C)c1CSc1nnc(-c2ccccc2)n1N	13	97*	-11	-3	-19	-4
Cn1c(N)c(C(=O)CSc2nn(-c3ccccc3)c(=S)s2)c(=O)n(C)c1=O	·	·	-10	·	·	·
SMILES	HDAC3 inhib	PHOSPHO1 inh	PvdQ acylase	pCIP destab	Mot1-301 SUMO	JMJD2C inh
Oc1c(Br)cc(Br)cc1/C=N/c1nccs1	1	·	-6	·	131	-8
CC(C)(C)OC(=O)N[C@@H](Cc1ccccc1)c1nnc(S(=O)(=O)Cc2ccccc2)o1	76*	23	·	-27	18	4
Cc1nn(C)cc1CN(C)C(=O)c1cc(COc2ccc(F)cc2F)on1	-6	64*	-4	-22	2	9
COc1ccccc1[C@@]1(C)ON(c2ccccc2C(F)(F)F)C1=O	6	·	3	·	326*	2
CCOC(=O)c1c(NC(=O)c2noc3c2CCCC3)sc(C)c1C	·	92*	·	2	·	·
O=C(c1ccc(CNS(=O)(=O)c2cccc(Cl)c2)cc1)N1CCCCC1	3	24	-9	12	-2	-5
c1ccc(CCn2nnnc2CN2CCCc3ccccc32)cc1	-4	64*	-14	-9	96	2
CC(=O)/C(=N\Nc1ccc(C)cc1)N1CCOCC1	-4	65*	-10	7	272	-5

Bioassay records from PubChem.
